Hits are enriched below; roughly 7.9% of the tested compounds scored in any of these assays.
HT1080-NT tox = qHTS for induction of synthetic lethality in tumor cells producing 2HG: qHTS for the HT-1080-NT fibrosarcoma cell line. actives 1.6% (n = 360,000). Potency, µM (top dose mostly 46.1 µM), for inactives: at the highest dose activity, negative = less viability, usual class: cytotoxic. HT-1080-NT fibrosarcoma viability, CellTiter-Glo ATP luminescence, 48 h;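 further: NT is the 2HG producing partner of a matched IDH1 knockdown line; 0% = DMSO-treated cells and -100% = media-only wells without cells; nearly all actives have a fitted effect of over 55% in size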
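Toxicity toward the 2HG-producing NT line was scored as %Activity, normalised to DMSO and no-cell wells, from CellTiter-Glo luminescence after 48 hours' treatment.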
HT1080 IDH1KD tx = qHTS for induction of synthetic lethality in tumor cells producing 2HG: qHTS for the HT-1080-IDH1KD cell line. HT-1080 IDH1 knockdown viability, ATP luminescence, 48 h. Potency, µM (highest dose often 46.1 µM), inactives show at the top dose activity, negative = toxicity, actives largely listed as cytotoxic. actives 2% (n = 360,000);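 further: 0% = DMSO wells and -100% = cell-free medium wells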
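Luminescent ATP read-out (CellTiter-Glo, 10 min at room temperature) after 48 h compound exposure at 37 °C gave viability of IDH1-knockdown HT-1080 cells. Activity was normalised to DMSO and cell-free wells, then fitted as concentration-response curves.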
MCF10A rereplic = A quantitative high throughput screen for small molecules that induce DNA re-replication in MCF 10a normal breast cells; MCF 10A DNA re-replication, Hoechst nuclear intensity, 48 h; Potency, µM (series often up to 46.1 µM), for the others: top-dose activity, positive = re-replication, usual class: activators; actives 2.9% (n = 350,000); AID 624296, 2012; further: % of control where 0% means no effect; nearly all actives have a fitted effect of over 50% in size
KB-V1 MDR tox = qHTS assay for MDR1-selective chemotherapeutics: Primary screen using the drug-selected MDR subline cells KB-V1 | actives 3.4% (n = 400,000) | Potency, µM (doses to about 46.1 µM), actives largely listed as cytotoxic | KB-V1 MDR cells viability, CellTiter-Glo, 72 h | AID 1347076, 2019; further: on the % scale 0 is the no-effect control and ±100 the full control effect; nearly all actives have a fitted effect of over 60% in size
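Potencies derive from concentration-effect curves fitted to normalized luminescence (CellTiter-Glo) of KB-V1 cells treated for 72 h at 37 degrees C in phenol-red-free DMEM containing 10% FBS.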
SW480 rereplic = A quantitative high throughput screen for small molecules that induce DNA re-replication in SW480 colon adenocarcinoma cells. actives 1.8% (n = 340,000). Potency, µM (series often up to 46.1 µM), without a hit: top-dose re-replication activation, actives largely listed as activators. SW480 DNA re-replication, Hoechst DNA content imaging, 48 h. AID 624297, 2012; further: % of control where 0% means no effect; nearly all actives have a fitted effect of over 55% in size
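Quantitative HTS format with DMSO vehicle controls; 48 hr drug incubation at 37 C, then 40 min Hoechst staining and scanning imager measurement at 405 nm excitation.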
KB-3-1 cytotox = qHTS assay for MDR1-selective chemotherapeutics: Primary screen using the parental adenocarcinoma cell KB-3-1; Potency, µM (top dose mostly 46.1 µM), most hits filed as cytotoxic; KB-3-1 viability, CellTiter-Glo ATP luminescence, 72 h; actives 1.4% (n = 400,000); further: on the % scale 0 is the no-effect control and ±100 the full control effect; nearly all actives have a fitted effect of over 60% in size
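Using CellTiter-Glo luminescence, growth of non-resistant KB-3-1 adenocarcinoma cells is assessed 72 h after pin-tool compound addition at 37 °C. Normalized responses across the concentration series yield fitted curves.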
The depositor's hits bear a star; i = inactive; ? = inconclusive; . = no result shown; ! = a repeat was not active; [ ] = remark or other dose. The call rests on the fitted dose curve; in most records, active means well fitted curve in the direction sought with a large enough effect; inconclusive means small, poorly fitted or top-dose-only effect, or another doubt; inactive means no such curve, though single readings can be large; an effect the other way counts as inactive or inconclusive. Potency means the concentration at half of the fitted maximal effect.

SMILES	HT1080-NT tox	HT1080 IDH1KD tx	MCF10A rereplic	KB-V1 MDR tox	SW480 rereplic	KB-3-1 cytotox
CC(NC(=S)NCCc1ccccc1)C(c1cccs1)N1CCN(Cc2ccccc2)CC1 (stereo unspecified)	?	?	?	i	20.6µM*	?
CCOc1cc(NC(=S)NCCOC)c(OCC)cc1NC(=O)c1cccs1	17.7%	-6.3%	-3.3%	i	-1.1%	i
CC1CC(C)CN(c2cc3c(cc2[N+](=O)[O-])C(=O)N(c2ccccc2)C3=O)C1 (stereo unspecified)	21.3%	18.9%	2.5%	i	-6.1%	i
CCOC(=O)Cc1c(C)[nH]c(=S)[nH]c1=O	-5.6%	-4.9%	1.1%	i	?	i
Cc1cccc(NNC(=O)C(=O)NNc2cccc(C)c2)c1	?	5.17µM*	6.51µM*	i	-7.0%	?
CCOc1ccc(C(=O)/C=C/c2cc(OC)c(OC)c(OC)c2)cc1	?	16.4µM*	?	?	?	?
c1ccc(-c2c3ccccc3nc3[nH]c4ccccc4c23)cc1	-9.1%	-1.2%	?	i	11.6µM*	i
CCOc1ccc(/C=N/NC(=O)C(O)c2ccccc2)c(O)c1 (stereo unspecified)	?	11.6µM*	7.9%	i	?	i
CCOc1ccc(C2C=C(c3ccc(F)cc3)Nc3ncnn32)cc1 (stereo unspecified)	2.3%	-1.9%	-1.0%	i	3.1%	i
COc1ccc(OC)c(N(CC(=O)N2CCCC2)S(=O)(=O)c2ccccc2)c1	16.3%	6.7%	6.9%	i	-2.9%	i
Cc1ccc(C(C(=O)NC2CCCCC2)N(C(=O)Cc2c[nH]c3ccccc23)c2ccccc2)o1 (stereo unspecified)	?	-24.8%	?	4.11µM*	13.8%	18.4µM*
Cc1ccccc1NC(=O)c1nc(S(=O)(=O)Cc2ccccc2F)ncc1Cl	.	.	.	i	.	?
CCCc1nnc(NC(=O)c2cc3ccccc3o2)s1	9.1%	-9.9%	7.9%	?	0.259µM*	i
C/C(=N\NC(=S)NCc1ccccc1)c1ccc2ccccc2c1	-0.3%	-8.1%	16.4µM*	?	?	i
CS(=O)(=O)c1ccc(C(=O)OCC(=O)N2CCN(CCC3CCCCC3)CC2)cc1[N+](=O)[O-]	.	.	.	23.1µM*	.	6.51µM*
COC(=O)c1cc(S(=O)(=O)NCC2CCN(Cc3cc(C)ccc3C)CC2)cn1C	0.8%	-4.4%	1.5%	i	-1.7%	i
O=C1CCCC2=C1C1(CCCCC1)N=C(Nc1nc3ccccc3s1)N2	16.1%	-2.7%	10.3µM*	i	15.3%	i
CN(C(=O)COC(=O)C1CCN(S(=O)(=O)c2c(Cl)cccc2Cl)CC1)C1CCCCC1	9.2%	-0.6%	?	i	3.66µM*	i
COc1ccc(S(=O)(=O)Nc2ccc(Cl)cn2)c(C)c1C	1.2%	5.2%	-1.5%	23.1µM*	-1.9%	i
CC(C(=O)N1CCCCC1)N1CCN(S(=O)(=O)c2ccc(Cl)cc2)CC1 (stereo unspecified)	-2.5%	-2.7%	?	i	-9.8%	i
O=C(NC(=S)N1CCN(c2ccc([N+](=O)[O-])cc2)CC1)c1ccccc1	-0.2%	4.4%	-6.0%	i	-9.9%	i
Cc1cc(C)c(S(=O)(=O)Nc2ccc3oc4c(c3c2)C(=O)CC(C)(C)C4)cc1C	.	.	.	i	.	i
O=C(CCl)NN1C(=O)NC(c2ccccc2)(c2ccccc2)C1=O	?	16.4µM*	?	i	?	?
Cc1cc(C)nc(N/N=C/c2ccccc2)n1	8.2%	-0.7%	1.9%	i	-4.7%	i
COc1ccc(-c2cc3nc(C)cc(N)n3n2)cc1	?	16.4µM*	2.1%	?	-7.3%	?
SMILES	HT1080-NT tox	HT1080 IDH1KD tx	MCF10A rereplic	KB-V1 MDR tox	SW480 rereplic	KB-3-1 cytotox
CN1CCN(S(=O)(=O)c2ccc(N3CCN(C(c4ccccc4)c4ccccc4)CC3)nc2)CC1	7.4%	?	?	i	11.1%	?
CC(C)CC(COCc1ccc([N+](=O)[O-])cc1)N1CCN(C(=O)c2ccc(C(F)(F)F)cc2)CCC1=O (stereo unspecified)	-3.5%	-10.9%	?	i	8.8%[9.22 µM]	?
CS(=O)(=O)N(CC(=O)NC1CCCCC1)Cc1ccc(F)cc1	2.8%	0.0%	2.5%	?	-1.2%	i
Cc1ccc(/C=N/NC(=O)c2ccc3c(c2)OCCO3)s1	?	13µM*	?	?	16.4µM*	20.6µM*
Cc1ccc(N2CCN(c3nc4c(S(=O)(=O)c5ccc(C)c(C)c5)nnn4c4ccccc34)CC2)c(C)c1	.	.	.	i	.	i
COc1ccc(CC(N)c2csc(NC(=O)c3ccccc3)n2)cc1 (stereo unspecified)	-25.3%	-23.2%	.	i	.	i
C=C(CC)C(=O)c1ccc(OCC(=O)O)c(Cl)c1Cl	18.4µM*	23.1µM*	18.8µM*!	i	?	i
COc1cc2c(cc1OC)C(C)N(C(=O)c1ccc(Cl)c(S(=O)(=O)N3CCCCC3)c1)CC2 (stereo unspecified)	-23.3%	-18.5%	4.9%	i	18.3%	11.6µM*
CCN(CC(=O)NC1CCS(=O)(=O)C1)c1ccc(S(C)(=O)=O)cc1[N+](=O)[O-] (stereo unspecified)	-2.2%	0.0%	31.0%	i	-8.5%	i
COc1ccc(-c2nn(-c3ccccc3)cc2/C=N/N=C(N)N)cc1OC	-11.9%	?	?	i	?	?
COc1cc(C(=O)Nc2ccc3c(c2)CCN3C(C)=O)cc(OC)c1OC	?	2.59µM*	-7.2%	?	?	3.26µM*
Cc1ccc(O)c(NC(=S)NC(=O)c2ccc(-c3ccc(Cl)cc3)o2)c1	?	?	6.51µM*	i	25.6%	i

Screens: PubChem, National Center for Advancing Translational Sciences (NCATS)
